Pol kappa inh: DNA polymerase kappa (human) inhibition. Q9UBT6. purified Pol kappa, fluorescent DNA synthesis assay, 10 min. Potency, µM (series often up to 107 µM), for the others: at the top dose activity, negative = inhibition, hits mostly inhibitors. 0.53% of 400,000 active; note: potency is the fitted concentration of half-maximal effect; % is set by controls: 0 for no effect and ±100 for the full control effect
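50 nM final substrate added after 15 min RT preincubation of 10 nM Pol kappa with compound; fluorescence read at 0 and 10 min.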
POLH inh: blocks human DNA polymerase eta activity; 1.2% of 390,000 active; Q9Y253; recombinant Pol eta, fluorescent DNA replication assay; Potency, µM (doses to about 114 µM), without a hit: at the top dose activity change, negative = inhibition, most hits filed as inhibitors; AID 588591; note: potency is the fitted concentration of half-maximal effect; % is set by controls: 0 for no effect and ±100 for the full control effect
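Pol eta (10 nM) was preincubated with compounds for 15 min at room temperature, after which fluorescent replication substrate (50 nM final) was added to start the reaction. Fluorescence was read kinetically at 0 and 10 min.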
PI5P4K alpha inh: inhibitors of human PI5P4K alpha; P48426; PI5P4Kalpha enzyme, ADP-Glo luminescence, 60 min; hits give low values; max response, %; 1.2% of 330,000 active; active = max response of -50% or lower; inconclusive = between -30% and -50%; inactive = -30% or higher; note: value at the top dose of about 77 µM; % is set by controls: 0 for no effect and ±100 for the full control effect
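Human PI5P4Kalpha with substrate in 0.038 M HEPES pH 7.4, 0.28 mM EGTA, 0.1% CHAPS, 5% DMSO; reaction started with 5 microM ATP (final), 60 min at room temperature. ADP formed read by ADP-Glo luminescence.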
FEN1 inh: human FEN1 inhibition | P39748 | 0.35% of 390,000 active | Potency, µM (doses to about 114 µM), without a hit: top-dose activity change, negative = inhibition, usual class: inhibitors | Recombinant FEN1 flap cleavage, fluorescence, 15 min; note: potency is the fitted concentration of half-maximal effect; % is set by controls: 0 for no effect and ±100 for the full control effect; nearly all actives have a fitted effect of over 65% in size
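Read-out was taken twice, immediately and after 15 min, following addition of 50 nM substrate to 10 nM FEN1 that had sat with test compound for 15 min at room temperature. Curves came from a four-parameter Hill model.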
POLB inh: blocks human DNA polymerase beta activity | Potency, µM (series often up to 114 µM), inactives show at the top dose activity change, negative = inhibition, hits mostly inhibitors | Pol beta primer extension/strand displacement, fluorescence kinetic | 1.3% of 340,000 active | AID 485314; note: potency is the fitted concentration of half-maximal effect; % is set by controls: 0 for no effect and ±100 for the full control effect
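Pol beta (10 nM) and compounds were preincubated 15 min at room temperature, then 50 nM substrate (final) started primer extension/strand displacement. Reads were taken at 0 and 10 min; concentration-response data were fitted to a four-parameter Hill equation.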
Pol iota inh: inhibitors of human DNA polymerase iota | Q9UNA4 | Pol iota fluorescent replication assay, 10 min | Potency, µM (highest dose often 115 µM), for the others: top-dose activity, negative = inhibition, usual class: inhibitors | 1% of 390,000 active | AID 588590; note: potency is the fitted concentration of half-maximal effect
Target sequence (Q9UNA4 whole entry, looked up): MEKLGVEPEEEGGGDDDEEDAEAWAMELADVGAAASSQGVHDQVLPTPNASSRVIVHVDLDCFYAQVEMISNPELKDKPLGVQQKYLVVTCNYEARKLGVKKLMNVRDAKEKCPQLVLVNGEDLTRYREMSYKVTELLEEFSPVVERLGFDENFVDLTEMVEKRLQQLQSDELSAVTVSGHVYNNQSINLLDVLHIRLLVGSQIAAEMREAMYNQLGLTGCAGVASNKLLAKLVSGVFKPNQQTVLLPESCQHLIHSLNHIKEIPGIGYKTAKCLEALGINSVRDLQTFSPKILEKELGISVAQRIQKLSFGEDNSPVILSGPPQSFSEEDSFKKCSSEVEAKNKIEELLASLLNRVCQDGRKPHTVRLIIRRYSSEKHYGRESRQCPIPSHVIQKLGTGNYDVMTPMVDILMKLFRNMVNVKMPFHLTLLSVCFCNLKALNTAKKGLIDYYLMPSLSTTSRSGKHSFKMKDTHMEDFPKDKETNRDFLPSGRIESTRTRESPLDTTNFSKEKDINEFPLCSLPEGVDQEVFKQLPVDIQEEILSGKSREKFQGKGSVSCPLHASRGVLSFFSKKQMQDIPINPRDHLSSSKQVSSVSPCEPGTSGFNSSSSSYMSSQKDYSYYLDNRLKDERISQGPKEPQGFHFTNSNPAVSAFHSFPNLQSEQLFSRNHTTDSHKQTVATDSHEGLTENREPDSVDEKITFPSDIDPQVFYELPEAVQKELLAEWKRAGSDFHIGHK
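Pol iota at 10 nM preincubated 15 min with compounds at room temperature; reaction started with fluorescent substrate, 50 nM final. Fluorescence read kinetically at 0 and 10 min; buffer-only wells as negative control.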
Starred values were filed as active, the others as inactive; ? = inconclusive; / = no result shown; ! = not active in a repeat; [ ] = dose if it differs, or a comment. Shown are actives, neighbours in structure and some others; about 2.8% of the full set was active somewhere. Unless noted, calls come from the whole dose curve; as a rule, active = well fitted curve in the direction sought with a large enough effect; inconclusive = small, poorly fitted or top-dose-only effect, or another doubt; inactive = no such curve, though single readings can be large; an effect the other way counts as inactive or inconclusive.

SMILES	Pol kappa inh	POLH inh	PI5P4K alpha inh	FEN1 inh	POLB inh	Pol iota inh
COc1cccc(-c2nc(SCc3ccc(C)cc3)n3[nH]c(=O)cc3n2)c1	-16%	-8%	/	-5%	?	89µM*
COc1ccc(S(=O)(=O)NNC(=O)Cc2csc(C)n2)cc1[N+](=O)[O-]	?	?	?	-2%	/	50µM*
Cc1csc(NC(=O)c2cncc(Br)c2)n1	0%	4%	2	18%	0%	3%
COc1ccc(NC(=O)c2sc3nc4c(cc3c2N)CCCCCC4)cc1OC	0%	-23%	/	-19%	?	?
Cc1cc(O)c(C=O)c2c1C(=O)Oc1c(CO)c(O)c3c(c1O2)C(O)OC3=O (centres undefined)	0.79µM*	2.8µM*	-84*	3.5µM*	2.2µM*	1.1µM*
Cc1ccc(Cl)cc1-n1nnc(-c2nc(-c3ccc4c(c3)OCO4)no2)c1C	9%	-2%	/	16%	7%	-3%
COc1ccc(-c2cc(=O)c3c(C)cc(O)cc3o2)cc1	?	?	-3	?	/	20µM*
COC(=O)CCN1CCc2cc(N=Nc3ccc([N+](=O)[O-])cc3)ccc21	-11%	-9%	-1	1%	-14%	172%
CC(C)CCNC(=O)C1CCN(S(=O)(=O)c2cccc3nsnc23)CC1	-4%	4%	/	1%	50%	-13%
CC(=O)N1CCc2cc(Br)cc(S(=O)(=O)NCCc3cccc(C)c3)c21	-10%[60.1 µM]	-8%	/	-4%	6%	22%
COc1cc(/C=C2\SC(=S)N(NC(=O)c3cccc(O)c3)C2=O)ccc1O	-40%	?	-20	?	16µM*	40µM*
CCc1ccccc1Nc1nn2c(=O)c3ccc(C(=O)NCc4ccc(C)cc4)cc3nc2s1	-1%	-13%	/	19%	-2%	10%
CSCCC(NS(=O)(=O)c1ccc(C)c(C(=O)O)c1)C(=O)O (centres undefined)	-15%	?	0	2%	25µM*	-22%
N#CC(=Cc1ccc(O)cc1)C(N)=C(C#N)C#N	-1%	-8%	-69*	14%	/	79%
COc1ccc(-c2c(-c3ccsc3)oc3c2C(O)CCC3)cn1 (centres undefined)	/	/	-3	/	/	/
O=C(Nc1nc2c(Cl)cccc2s1)c1ccc([N+](=O)[O-])o1	-13%	50µM*	-5	-16%	4%	31%
Cc1ccccc1C(=O)Nc1cccc(C(=O)Nc2ccccc2C(=O)O)c1	-2%	-7%	-15	-1%	2%	-24%
O=C(Nc1n[nH]c(=S)s1)c1ccco1	56µM*	-3%	-61*	?	6%	?
COc1cccc(N2CCN(C(=O)NC3CCCCC3)CC2)c1	-5%	-3%	-2	-10%	0%	19%
O=C(O)CCN1C(=O)/C(=C/c2ccc(-c3nc4ccccc4s3)o2)SC1=S	?	3.2µM*	-26	-6%	25µM*	?
COc1cccc(CN(C)Cc2cc(=O)oc3cc(O)c(Cl)cc23)c1	-19%	-5%	-78*	-4%	0%	-25%
c1ccc(CCNc2nc(-c3ccccn3)nc3ccccc23)cc1	2%	-2%	-6	-21%	-6%	55%
O=C(C[n+]1cccc(Br)c1)c1ccc(I)cc1	5%	/	/	-1%	/	27%
CCCSc1cc(NCCOC(C)=O)c([N+](=O)[O-])c2nonc12	-4%	-5%	3	-18%	7%	30%
CCOC(=O)Cc1[nH]nc2c1C(c1cccc(OC)c1OC)C(C#N)=C(N)O2 (centres undefined)	-8%	-6%	-1	1%	1%	11%
SMILES	Pol kappa inh	POLH inh	PI5P4K alpha inh	FEN1 inh	POLB inh	Pol iota inh
COc1ccc(Cn2cc3c(-c4ccc(F)cc4)nnc-3c3cc(OC)c(OC)cc32)cc1	-4%	-14%	-8	?	79µM*	-13%
CCC(=O)NC1=C(Cl)C(=O)C(NC(=O)CC)=C(Cl)C1=O	1%	?	-81*	?	11%	1.8µM*
CCOC(=O)c1ccc2c(c1)n(CC)c(/C=C/N(C)c1ccccc1)[n+]2CC	-15%	-13%	-8	-10%	-25%	17%
CCC(C)Nc1ccc(NC(C)CC)cc1 (centres undefined)	2.5µM*!	-12%	-26	-15%	/	4%
CCOC(=O)N1CCC(N(CCN(C)C)C(=S)Nc2ccc(Oc3ccccc3)cc2)CC1	-10%	1%	4	-3%	-22%	-13%
Cn1c(NCCCO)nc2c1c(=O)n(Cc1ccccc1F)c(=O)n2C	-18%	-15%	/	3%	0%	23%
Cc1ccc(S(=O)(=O)N2CCN(c3nc(-c4cscn4)nc4ccccc34)CC2)cc1	2%	/	/	-8%	/	11%
CC(/C=C/c1ccco1)=N\NC(=O)c1cc(C)[nH]n1	?	79µM*	/	-15%	20µM*	18µM*
O=C(Cc1ccc(NC(=O)N2CCSc3ncccc32)cc1)NCCc1ccccc1	-6%	-3%	/	14%	8%	5%
Cc1ccc(NC(=O)CSc2nnc(CNC(=O)c3ccco3)n2C)cc1C	-2%	-20%	1	4%	/	31%
COc1ccc(-c2nc3ccccc3c(=O)n2N)cc1	-12%	9%	1	-5%	56µM*	20%
CN(c1ccc(OCC(=O)N2CCOCC2)cc1)S(=O)(=O)c1ccc(Cl)cc1	-18%	0%	-4	15%	0%	-30%
COc1ccc(OC)c(NC(=O)c2noc3c2CCCC3)c1	-5%	11%	/	?	30%	-1%
COc1cccc(C2=CC(c3ccccc3F)n3ncc(C(=O)Nc4ccc(C)cc4)c3N2)c1 (centres undefined)	-9%[60.1 µM]	-18%	/	-20%	28µM*	-2%
O=[N+]([O-])c1ccc(Cl)c(-c2ccc(/C=N/n3cnnc3)o2)c1	?	?	-1	-24%	25µM*	?
Cc1cc(C(=O)NCc2ccco2)c2ccccc2n1	-1%	-17%	-6	-1%	-1%	80%
CCOc1ccc(CNC(=O)CCCn2nc(C)c3sc4ccccc4c3c2=O)cc1	-27%	-2%	/	?	-25%	89µM*
CN(C)c1ccc(N=Cc2ccnc3ccccc23)cc1	2%	/	/	45µM*	/	?
CCOc1ccc2[nH]c3c(NCCN(C)C)ncnc3c2c1	/	/	/	/	56µM*	/
N#C/C(=C/c1ccco1)C(N)=S	-8%	-10%	-59*	-5%	20µM*	?

Assay outcomes deposited in PubChem by National Center for Advancing Translational Sciences (NCATS).
